Source: the supplement of paper PMC12632987
Over roughly 2,300 sequences, “median log2 fold change of GCK-ALFA target abundance (FLAG IP / Myc IP barcode read proportion)” has its median near 0.095; the lowest 2% begin near -0.47. What follows is part of a selection rich in the lowest values, with near analogues and random picks from the rest.

B1: LC3A_28_758 (protein)
chain: MDVAEIVAAAIAEAKAAAAAGEEAVIRIRVPAGATQEDIDKVIAGLEEIAEIRKDMKSTSIVIDIEAGVSQENIDKLIDAGEAIEKKYPNITVIFALDED
B2: LC3A_59_2012 (protein)
chain: REEVREWVEKIYEAYDDVEKFYELVKKAYEELKKKYSDEELLKLVKEEVERLIKEGKDPRKMKAIYESFKAVIEIKDEEKQKEEIRLIILESEIEEIDEE
B3: LC3A_3_1808 (protein)
chain: MEERLEEVIKLLKEAGHSEETIKAFLEAAEALKEKGYEEALETLLELARELVDLPSELLLEMFEDVLELVETSDDSEEEITERIREIASTYRHEAEIEEL
B4: LC3A_132_320 (protein)
chain: MEEKARRIREEILRLIEEAEENIDDLEKVEELVEEIRELARRAEEELTPEQVAEIFEEAAEKADEVSLKADEEGKEDVALLMDGLSVELAALSIRAEEKI
B5: LC3A_free_2_2172 (protein)
chain: MKYRVIIDALGKPEGIAKLVKTLVDLGIEVEVTTEDGTKMTATKETVEEVVKYLLSKKEEIYVELEAVTDKEKADKALDELEKVAEETGISYIVSIEELE
B6: LC3A_28_689 (protein)
chain: NYIEELKKKAEEILEEAAAKGEEAYIEIDFERPITPEEVEEIMDKLEEYIKKYKLKKVNIVINILSENQSQETIDTIMDKAEELEKRIPNVTVIIALPEN
B7: LC3A_3_1500 (protein)
chain: LEEAVERLLEALREAGVSEADIAEARELLEKAREYLTEESIEAITETVRRLAHLPPRLVAAAVLTLLETILEKKLNDEEVKEKAELLAETAESFAESDER
B8: LC3A_28_698 (protein)
chain: SRVDEDIERARKIAEEAIAKGEDALIELTIRPDTTAEDVDRILATIRELAEKMSKTGKLYVVVDVESGVDQANIDRIADELDKLMEEIPNLTAVIALDED
B9: LC3A_141_369 (protein)
chain: KTVTLKLELKNSSLDEVIEKMEELEEEVLKAYEELGGGKVKVTVTLTFKNSKTGETTVIKEEFEADKEELEMLLEGVLIEAASYRLTENADITVTVTLEA
B10: LC3A_28_725 (protein)
chain: NELEESIEKALKKAKELAEKGKSDVIEITIPGNATQEDIEKVIKALEEIAEIVKDLESVSIVIDVEGGVKQEHIDKLADKAEEIEKKYPNVTVIIALDED
B11: LC3A_free_0_2099 (protein)
chain: MTTVVEVLGIIDNENDKEAAEAIAEELKKLGKKLSEEKGWKVTVELKKVNGSYVITVTIEGKGMSIEEGLEIADEIADKIERLAKEHGVEVTIYTSVYEE
B12: LC3A_28_943 (protein)
chain: MSIEEDIEAALKEAKEAKKKGEPAVITITVKGTATQEEVDAVIKTIKEIAELLKDIKGSAIIVDIEAGVAQEHVDALMDTLDEIEKKYPNINAIAALDED
B13: LC3A_28_944 (protein)
chain: MTIEEEIEKALKEAKEAKAKKEPAVITITVKGDATEEEIEKVIETIKEIAELLKDIKGSAIIVDVEKGVKEEHINKLLDTLDEIEKKYPNISAIMALDED
B14: LC3A_3_1778 (protein)
chain: ADELIEELLEALREAGKSEETIEAAREVAERLRERGFDEALETFVREMRRLLDVPDDILLDMLEEVLELLETEDLSEEEVIERIEELARLARAEAEIEEL
B15: LC3A_132_258 (protein)
chain: SEEKKEEFLEKFKELIDKIVEALQAGQDPSPYLKELDELAEEAAEELSLEELEELVEEAEKYARERFAERLDPNDPEARRTLLIVEMILDSALIESELRA
B16: LC3A_132_256 (protein)
chain: SEELYERFLEEAKELIDKIVDALKAGKDPSPYIKELDELAEEAAEKLSLEELERLVEEAEEYAEERFAERLDPNDPEARRALDIVEMILDSALIEAELRA
B17: LC3A_28_714 (protein)
chain: SPLEESIKKALEEAKEAAKKGEEAVIEIKVEGEITEEETEKVQKAIEEIAEITKDLKSTTIIVDVDGKVPQEHINKILDKGEEVEKKYPNVTVIFALDEN
B18: LC3A_free_0_2103 (protein)
chain: SVTVVEVVAISKEKWSEEKAKKLKEAAEKLAKELEEKYGMETEVKLEEIDGRQVLTIKAKKEGMSIDEGLEIADYIADHLEEKAKELGVEVEIYESVYEE
B19: LC3A_3_1781 (protein)
chain: AEARIAELLAALEAAGASPETIAAVRAAAEALRARGYEEALATFVEEMRRLLGLPDEIRLAFAQEVLRLIEENDLSEEELTEEIRRLARLARLEAEIEEL
B20: LC3A_free_8_2489 (protein)
chain: KSQELANLASDLLDELEEEVEKKAKELGASELDILDLSLLIGSTIAEAYSLSDESPEKIIEAVREGLEELIERAKEISEELAKKVKELSEKILKELEEKA
B21: LC3A_3_1366 (protein)
chain: MEEKIEELLEYLKKEGKSEETLEAVRKTLEALIEKGYEEAAETFIELMKKLSHLPDELLLDFAKEVLEKVENEDLSEEELIEFIKEEAKIAENEAEIIEL
B22: LC3A_28_772 (protein)
chain: MDIKENAAKAIAEAKAAAAAGEEAVIEIKVPDGATEEDIEIVIKALEEIAEITKDMKSISVVIDVDGGVKQEHLDKLAKAAEEIEEKYPNVTVIIALDEN
B23: LC3A_free_39_2201 (protein)
chain: SEEEFEKYKEELLKLAEKEGEEALKEAKELLKEIEGNVNLAKTVLEEVKRAVEEGADVLELLKELLKLVKELKKEGKSEEEIIKEMKAKADVIINLIPID
B24: LC3A_28_1312 (protein)
chain: SKLKKQFEEAIKEVEAAAAAGEPVVVTIDITAEEAEKELEEILKLLEELAKVASKAPGATIIIDVDEDVKPENLKKIAEKAEELEKKYPNVTVIIAIEDK
B25: LC3A_127_171 (protein)
chain: ELEELLEEALEVAEELSELLEEEDYDFEEIEELTRELLELAKKILELDPRAEDALETAEEMLELLEEMKEADEAEQKELKEHLLMLTEGLIIELLGLQLK
B26: LC3A_free_39_2287 (protein)
chain: SEEELEEAVERLEELLEEIEGVSEEEKEIILEAARESLEMAKAILEALEELRRLGGDVAEAAREIAALIRELRAAGASLEERTAAVIEKARDLVNLIPID
B27: LC3A_132_291 (protein)
chain: QQEKAEELKKEIKEIVEEMKENIDDEEKVRKLLEELEKLMKRAEKELSPELLAEVFEELSELLEELSEEFDEAGKEDLALEADSLAIEAASLALRAKEKI
B28: LC3A_127_206 (protein)
chain: KEKELLKKAEKLAEKAEEAVDKIPKEGEKAREEAIKLLEELAKLLKQIPSLKEALEDTEQAIKLLKETAKLSPAEREETIEQISQIISGILIEIESELLK
B29: LC3A_free_46_2354 (protein)
chain: VEAKIEVDLLHEDEEVLKKAVEAIKEAAKKIAKKYGLKVEIKEKIEKLPDGSYFAEIEITLKGEDKETLEKAVNELINEIDEIAKKYDVAAIISYEIIEK

Molecular target: MAP1LC3A, Q9H492
Test: median log2 fold change of GCK-ALFA target abundance (FLAG IP / Myc IP barcode read proportion) (log2 ratio); each designed protein is fused to an ALFA-tag nanobody in HEK293 cells to bring the named protein to FLAG-tagged glucokinase (GCK); Myc marks an untargeted standard; higher = target protein stabilised (more abundant)
Conditions: target protein: 3xFLAG-MCP-GCK-ALFA reporter; HEK293 landing pad (RPLP)
How it was run: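 Sequencing of reverse-transcribed, amplified circular RNA barcodes from anti-FLAG and anti-Myc immunoprecipitates provided the readout for an ALFA-nanobody-fused binder library recombined into HEK293 landing-pad cells. Those cells were induced with 2 μg mL^−1 doxycycline, transfected with a plasmid expressing a FLAG-tagged target and a Myc-tagged standard, and lysed after 48 h. Target abundance is the per-binder median log2 ratio of FLAG to Myc barcode read proportions. Only barcodes at a proportion of ≥10^−7 in both replicates and binders with ≥3 barcodes per replicate were kept, with a 10^−6 pseudocount added before the two replicates were pooled.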

Point of comparison: B26, “median log2 fold change” value 0.257. Against it:
- B1 — within 0.2 log units, 0.124
- B2 — within 0.2 log units, 0.156
- B3 — within 0.2 log units, 0.0777
- B4 — within 0.2 log units, 0.104
- B5 — lower, -8.53e-05
- B6 — lower, -0.0908
- B7 — within 0.2 log units, 0.0772
- B8 — lower, -0.304
- B9 — lower, -0.618
- B10 — within 0.2 log units, 0.164
- B11 — lower, -0.379
- B12 — lower, -0.355
- B13 — lower, -0.897
- B14 — lower, -0.0575
- B15 — lower, -0.582
- B16 — lower, -0.217
- B17 — within 0.2 log units, 0.219
- B18 — within 0.2 log units, 0.15
- B19 — within 0.2 log units, 0.24
- B20 — lower, 0.0352
- B21 — within 0.2 log units, 0.0931
- B22 — within 0.2 log units, 0.202
- B23 — within 0.2 log units, 0.451
- B24 — lower, -0.0764
- B25 — lower, -0.77
- B27 — lower, -0.27
- B28 — within 0.2 log units, 0.148
- B29 — lower, -1.38e-07
